Each structure is given as a SMILES string. This is part of a sample that, as a whole, favours compounds with a hit. Of some 83,000 tested, about 20% had one in any assay.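 The test compound was applied at a single concentration to cells in 96-well plates for 48 hours, and percent growth was recorded.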 Values without a mark were called inactive. Active and inactive are the calls of the source. Rule for the calls: active = growth percent below 10; inactive = the rest.

One assay has as its system HOP-92 NSCLC. The assay can be described thus: NCI-60 one-dose screen, 48 h (100 = growth as untreated, 0 = no growth, -100 = all killed). Conditions: 10 µM unless noted.
With `C[C@]12O[C@H](C[C@]1(O)CO)n1c3ccccc3c3c4c(c5c6ccccc6n2c5c31)CNC4=O`, the growth is -26.3% (active).

`CSc1nc2ncnc(SC)c2[nH]1`: the growth was 98.7%.

Consider `CCc1nc2cc(/C=C/C(=O)NO)ccc2c(=O)n1CCc1ccc(OC)cc1`, for which the growth is 22.5%.

For the compound `COC(=O)[C@H](Cc1ccc(O)cc1)NC(=O)[C@@H](OC)[C@@H]1Cc2cc3cc(OC4CC(OC5CC(O)C(O)C(C)O5)C(O)C(C)O4)c(C)c(O)c3c(O)c2C(=O)[C@H]1OC1CC(OC2CC(OC3CC(C)(O)C(O)C(C)O3)C(O)C(C)O2)C(O)C(C)O1` (stereo partly drawn), the growth was 12.2%.

Turning to `Nc1ccc(S(=O)(=O)O)c2cc(S(=O)(=O)O)cc(O)c12`, the growth is 124%.

For `COc1cc(-c2nc(C(=O)NCC(=O)O)nn2-c2ccc(Cl)cc2)cc(OC)c1OC`, the growth was 106%.

Take `Cc1ccc(NC(=O)c2ccc(CN3CC[C@H](N(C)C)C3)c(C(F)(F)F)c2)cc1Nc1nccc(-c2cncnc2)n1`: the growth was -84.7% (active).

`Cc1cc(Oc2ccccc2)ccc1Nc1ncnc2ccc(-c3cnc(Cl)c(NS(C)(=O)=O)c3)cc12`: the growth is -14% (active).

With `COc1ccc(-n2c(=O)c3ccccc3n(Cc3ccc(C(=O)NO)cc3)c2=O)cc1`, the growth is 48.2%.

In the case of `N#CC1(C#N)C(c2cccs2)NC(c2cccs2)C1(C#N)C#N` (stereo not drawn), the growth was 113%.

Turning to `CC(C)[C@@H]1CC[C@]2(CO2)[C@@H]2C(=O)OCC(C(=O)O)=C[C@H]21`, the growth is -11.9% (active).

In the case of `O=C(NO)c1ccc(Cn2c(=O)n(CCc3ccccc3)c(=O)c3ccccc32)cc1`, the growth was 66.8%.

Consider `CNC(=O)c1cc(Oc2ccc(NC(=O)Nc3ccc(Cl)c(C(F)(F)F)c3)c(F)c2)ccn1`, for which the growth is -20.1% (active).

With `COc1cc2c3c(c1)nc(C)n3CCC2`, the growth was 94.9%.

`Cc1sc2c(c1C)c(=O)nc1c(-c3nc4ccccc4s3)n[nH]n12`: the growth was 88.7%.

As to `CC(=O)CC1CCCC1c1ccc2ccccc2c1` (stereo not drawn), the growth was 99.7%.

`CCn1cc(-c2ccnc3[nH]c(-c4cccc(CN(C)C)c4)cc23)c(-c2ccc(NC(=O)N(C)C)cc2)n1`: the growth is -13.3% (active).

In the case of `N[C@@H]1CCCN(c2c(/C=C3\SC(=O)NC3=O)cccc2-c2ccccc2)C1`, the growth was 27.9%.

Consider `Brc1ccc([I+]c2ccc(Br)cc2)cc1`, for which the growth is -6.41% (active).

On to `O=C(NC[C@H](O)CO)c1ccncc1Nc1ccc(I)cc1F`, for which the growth was -25.4% (active).

On to `N#Cc1c(NC(=O)c2ccco2)[n+]([O-])c2cc(F)c(F)cc2[n+]1[O-]`, for which the growth was -4.85% (active).

As to `COc1cc2ncnc(Oc3cccc(NC(=O)Nc4cc(C(C)(C)C(F)(F)F)on4)c3)c2cc1OC`, the growth is -3.15% (active).

As to `O=C(c1ccc(/C=C/c2n[nH]c3ccccc23)cc1)N1CCNCC1`, the growth is -3.02% (active).

Regarding `N#CC(C#N)=NO`, the growth was 94%.

As for `CN1CCC(COc2cnc(-c3cccc(Cn4nc(-c5cccc(C#N)c5)ccc4=O)c3)nc2)CC1`, the growth was 72.2%.

For `CC(C)OP(=O)(CCC(=O)c1c[nH]c2ccccc12)OC(C)C`, the growth was 95.5%.

With `COc1cc(NCCN(CC(C)C)CC(C)C)c2ncc(C)cc2c1`, the growth was 132%.

Take `O=c1sn(-c2cccc3ccccc23)c(=O)n1Cc1ccccc1`: the growth was 89.3%.

With `Cc1cc2c(F)c(Oc3ncnn4cc(OC[C@@H](C)OC(=O)[C@H](C)N)c(C)c34)ccc2[nH]1`, the growth was 39.2%.

Consider `CCCCN1C(=O)c2cccc3c(-c4ccc5c(c4)ncn5C4CCCCC4)ccc(c23)C1=O`, for which the growth was 94.6%.

As to `C=CC(=O)Nc1cc2c(Nc3ccc(F)c(Cl)c3)ncnc2cc1OCCCN1CCOCC1`, the growth was -51.7% (active).

In the case of `CCN(CC)CCCC(C)Nc1cc(-c2ccc(C(F)(F)F)cc2)c(C#N)c2nc3ccccc3n12` (stereo not drawn), the growth is 68.8%.

`C=CC(=O)Nc1cc(Nc2nccc(-c3cn(C)c4ccccc34)n2)c(OC)cc1N(C)CCN(C)C`: the growth is -15.8% (active).

Consider `O=C(Nc1cnn2ccc(N3CCC[C@@H]3c3cc(F)ccc3F)nc12)N1CC[C@H](O)C1`, for which the growth is 89.5%.

On to `S=C(NCc1ccc2c(c1)OCO2)N1CCN(c2ncnc3c2oc2ccccc23)CC1`, for which the growth is 38.1%.

Take `O=C(NOC[C@H](O)CO)c1ccc(F)c(F)c1Nc1ccc(I)cc1F`: the growth was -28% (active).

Take `CC(=O)Oc1ccccc1C(=O)N=C1[Se]CCN1C(=O)c1ccccc1OC(C)=O`: the growth is -72.4% (active).

Turning to `COC(=O)CCCNc1c(-c2c(O)c(O)cc3c(O)c(-c4c(C)cc5c(-c6nc7ccccn7c6NCCCC(=O)OC)c(O)c(O)cc5c4O)c(C)cc23)nc2ccccn12`, the growth was 55.3%.

As to `O=C(CNc1nc(-c2ccc(Cl)cc2)cs1)Nc1ccc(-c2nc3ccccc3s2)cc1`, the growth was 92.9%.

In a further assay the test system is NCI-H522 lung. The description is as above. The note with it: 10 µM unless noted.
As to `C[C@]12O[C@H](C[C@]1(O)CO)n1c3ccccc3c3c4c(c5c6ccccc6n2c5c31)CNC4=O`, the growth was -56.2% (active).

For `CSc1nc2ncnc(SC)c2[nH]1`, the growth is 76%.

On to `CCc1nc2cc(/C=C/C(=O)NO)ccc2c(=O)n1CCc1ccc(OC)cc1`, for which the growth is 15.2%.

For the compound `COC(=O)[C@H](Cc1ccc(O)cc1)NC(=O)[C@@H](OC)[C@@H]1Cc2cc3cc(OC4CC(OC5CC(O)C(O)C(C)O5)C(O)C(C)O4)c(C)c(O)c3c(O)c2C(=O)[C@H]1OC1CC(OC2CC(OC3CC(C)(O)C(O)C(C)O3)C(O)C(C)O2)C(O)C(C)O1` (stereo partly drawn), the growth is -19.5% (active).

Consider `Nc1ccc(S(=O)(=O)O)c2cc(S(=O)(=O)O)cc(O)c12`, for which the growth was 103%.

For the compound `COc1cc(-c2nc(C(=O)NCC(=O)O)nn2-c2ccc(Cl)cc2)cc(OC)c1OC`, the growth was 97.1%.

As to `Cc1ccc(NC(=O)c2ccc(CN3CC[C@H](N(C)C)C3)c(C(F)(F)F)c2)cc1Nc1nccc(-c2cncnc2)n1`, the growth was -29.7% (active).

Consider `Cc1cc(Oc2ccccc2)ccc1Nc1ncnc2ccc(-c3cnc(Cl)c(NS(C)(=O)=O)c3)cc12`, for which the growth is 32.1%.

With `COc1ccc(-n2c(=O)c3ccccc3n(Cc3ccc(C(=O)NO)cc3)c2=O)cc1`, the growth is -41.8% (active).

In the case of `N#CC1(C#N)C(c2cccs2)NC(c2cccs2)C1(C#N)C#N` (stereo not drawn), the growth is 95.9%.

Turning to `CC(C)[C@@H]1CC[C@]2(CO2)[C@@H]2C(=O)OCC(C(=O)O)=C[C@H]21`, the growth is -45.8% (active).

With `O=C(NO)c1ccc(Cn2c(=O)n(CCc3ccccc3)c(=O)c3ccccc32)cc1`, the growth is 29.9%.

With `CNC(=O)c1cc(Oc2ccc(NC(=O)Nc3ccc(Cl)c(C(F)(F)F)c3)c(F)c2)ccn1`, the growth was -69.3% (active).

Turning to `COc1cc2c3c(c1)nc(C)n3CCC2`, the growth is 93.4%.

`Cc1sc2c(c1C)c(=O)nc1c(-c3nc4ccccc4s3)n[nH]n12`: the growth was 90.8%.

`CC(=O)CC1CCCC1c1ccc2ccccc2c1` (stereo not drawn): the growth was 93.5%.

On to `CCn1cc(-c2ccnc3[nH]c(-c4cccc(CN(C)C)c4)cc23)c(-c2ccc(NC(=O)N(C)C)cc2)n1`, for which the growth is 6.18% (active).

Turning to `N[C@@H]1CCCN(c2c(/C=C3\SC(=O)NC3=O)cccc2-c2ccccc2)C1`, the growth is 49.7%.

For the compound `Brc1ccc([I+]c2ccc(Br)cc2)cc1`, the growth is -35.7% (active).

`O=C(NC[C@H](O)CO)c1ccncc1Nc1ccc(I)cc1F`: the growth was 51.6%.

In the case of `N#Cc1c(NC(=O)c2ccco2)[n+]([O-])c2cc(F)c(F)cc2[n+]1[O-]`, the growth is 59.2%.

Regarding `COc1cc2ncnc(Oc3cccc(NC(=O)Nc4cc(C(C)(C)C(F)(F)F)on4)c3)c2cc1OC`, the growth was 0.301% (active).

On to `O=C(c1ccc(/C=C/c2n[nH]c3ccccc23)cc1)N1CCNCC1`, for which the growth was 36.2%.

As for `N#CC(C#N)=NO`, the growth was 75%.

Consider `CN1CCC(COc2cnc(-c3cccc(Cn4nc(-c5cccc(C#N)c5)ccc4=O)c3)nc2)CC1`, for which the growth is 25.5%.

Regarding `CC(C)OP(=O)(CCC(=O)c1c[nH]c2ccccc12)OC(C)C`, the growth is 86.9%.

With `COc1cc(NCCN(CC(C)C)CC(C)C)c2ncc(C)cc2c1`, the growth was 73.2%.

On to `O=c1sn(-c2cccc3ccccc23)c(=O)n1Cc1ccccc1`, for which the growth is 74.4%.

For `Cc1cc2c(F)c(Oc3ncnn4cc(OC[C@@H](C)OC(=O)[C@H](C)N)c(C)c34)ccc2[nH]1`, the growth is 58.1%.

Take `CCCCN1C(=O)c2cccc3c(-c4ccc5c(c4)ncn5C4CCCCC4)ccc(c23)C1=O`: the growth was 69.6%.

With `C=CC(=O)Nc1cc2c(Nc3ccc(F)c(Cl)c3)ncnc2cc1OCCCN1CCOCC1`, the growth is -74.6% (active).

Consider `CCN(CC)CCCC(C)Nc1cc(-c2ccc(C(F)(F)F)cc2)c(C#N)c2nc3ccccc3n12` (stereo not drawn), for which the growth was 13.1%.

In the case of `C=CC(=O)Nc1cc(Nc2nccc(-c3cn(C)c4ccccc34)n2)c(OC)cc1N(C)CCN(C)C`, the growth is -68.6% (active).

In the case of `O=C(Nc1cnn2ccc(N3CCC[C@@H]3c3cc(F)ccc3F)nc12)N1CC[C@H](O)C1`, the growth was 70.5%.

Take `S=C(NCc1ccc2c(c1)OCO2)N1CCN(c2ncnc3c2oc2ccccc23)CC1`: the growth was 22.6%.

For `O=C(NOC[C@H](O)CO)c1ccc(F)c(F)c1Nc1ccc(I)cc1F`, the growth is 44.8%.

As for `CC(=O)Oc1ccccc1C(=O)N=C1[Se]CCN1C(=O)c1ccccc1OC(C)=O`, the growth was -6.48% (active).

With `COC(=O)CCCNc1c(-c2c(O)c(O)cc3c(O)c(-c4c(C)cc5c(-c6nc7ccccn7c6NCCCC(=O)OC)c(O)c(O)cc5c4O)c(C)cc23)nc2ccccn12`, the growth is 1.98% (active).

As for `O=C(CNc1nc(-c2ccc(Cl)cc2)cs1)Nc1ccc(-c2nc3ccccc3s2)cc1`, the growth was 93.1%.

The values above are taken from PubChem BioAssay (NCI).
